TLR4 MyD88 comp: inhibitors of TLR4-MyD88 association in cells, primary screen, cell-based, HeLa CL3-4, BLA complementation, FRET ratio; Toll-like receptor 4 (Homo sapiens) + Myeloid differentiation primary response protein …; HeLa CL3-4 TLR4/MyD88 BLA complementation; inhibition, % at 8.4 µM; hit rate 0.18% among 200,000; in the data active = inhibition above about 25%;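 note: 0% = vehicle and 100% = reference inhibitor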
PRMT1 inh: PRMT1 methyltransferase inhibitors, primary screen, biochemical, fluorescence polarization. Protein arginine N-methyltransferase 1 (Homo sapiens), Q99873. recombinant PRMT1, activity-based probe fluorescence polarization. inhibition, % at 2.79 µM. hit rate 1.3% among 370,000;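 active = inhibition above about 21% made by adding two undisclosed values, limit read from the data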
TLR9-MyD88 block: inhibitors of TLR9-MyD88 association in cells, primary screen, cell-based, CHO, BLA complementation, fluorescence | Toll-like receptor 9 (Homo sapiens) + Myeloid differentiation primary response protein … | CCF4 FRET ratio | AID 504734, 2011 | inhibition, % at 4.98 µM | hit rate 0.21% among 340,000;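 active = inhibition above the mean over all tested compounds plus 3 SD, cut at about 21% in these data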;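 note: 0% = DMSO only wells and 100% = clavulanate BLA inhibitor control wells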
Granule exo inh: LAMP-1 surface exposure blockers, TALL-104 cells – cell-based, flow cytometry, MLPCN library, primary screen. TALL-104 LAMP-1 surface exposure; cells stimulated with thapsigargin and PMA. inhibition, % at 10 µM. hit rate 0.66% among 360,000. AID 651702, 2012;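 active = inhibition above about 55%, limit read from the data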
NOD2-RIPK2 inh: NOD2-RIPK2 binding disruptors in cells, primary screen, fluorescence, CHO cells, BLA complementation; AID 624267, 2012; CCF4 ratio; hit rate 0.38% among 360,000; inhibition, % at 4.98 µM; in the data active = inhibition above about 21%;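 note: 0% = vehicle only and 100% = reference blocker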
ABHD5-PLIN5 inh: ABHD5-PLIN5 interaction inhibitors, primary screen, cell lysate, split luciferase complementation, luminescence; Split G. princeps luciferase complementation, 4 h; AID 602281, 2012; hit rate 0.78% among 360,000; inhibition, % at 4 µM;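 active = inhibition above the mean inhibition across every tested compound plus 3 SD, cut at about 22% in these data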;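 note: 0% = DMSO only wells and the 100% control is not disclosed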
ABHD5-PLIN5 conf: ABHD5-PLIN5 interaction inhibitors, confirmation, biochemical, luminescence; shares compounds with ABHD5-PLIN5 inh; inhibition, % at 4 µM; hit rate 67% among 2,200; in the data active = inhibition above about 23%;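 note: 0% = DMSO vehicle wells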
HNF4 counter: HNF4 dimerization inhibitors, counter-screen for ABHD5-PLIN5 interaction inhibitor project, biochemical, split-luciferase complementation, luminescence. AID 651674, 2012. shares compounds with ABHD5-PLIN5 inh. inhibition, % at 4 µM. hit rate 77% among 2,200;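 active = mean inhibition across replicate wells exceeding the computed hit threshold, cut at about 13% in these data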;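 note: light from luciferase halves that rejoin when HNF4 fusion proteins dimerize; 0% = DMSO only wells and the 100% control is not given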
Starred values were filed as active, the others as inactive. An excerpt weighted towards active compounds, which were near 2.6% of everything screened.

`OC(c1cccc(Cl)c1)c1nc(-c2ccoc2)cs1` (configuration not stated) gave PRMT1 inh 9.9, Granule exo inh 11.8, NOD2-RIPK2 inh -2.0, ABHD5-PLIN5 inh 26.6*, ABHD5-PLIN5 conf 47.0* and HNF4 counter 42.7*.
For O=c1[nH]cnc2c1N=C(c1cccc([N+](=O)[O-])c1)CC(c1ccccc1)N2 (configuration not stated) the results were TLR4 MyD88 comp -13.5, PRMT1 inh -0.8, TLR9-MyD88 block -16.8, Granule exo inh 3.6, NOD2-RIPK2 inh -5.3, ABHD5-PLIN5 inh 45.0*, ABHD5-PLIN5 conf 10.2 and HNF4 counter 25.8*.
O=[S@]1Oc2ccccc2-c2ccccc21 was read as PRMT1 inh 7.5, TLR9-MyD88 block 4.3, Granule exo inh -3.8, NOD2-RIPK2 inh -6.3, ABHD5-PLIN5 inh 24.5*, ABHD5-PLIN5 conf 83.4* and HNF4 counter 98.8*.
Screening O=S(=O)(c1c(F)cccc1F)N1CCN(Cc2c(O)ccc3ccccc23)CC1 returned PRMT1 inh 9.4, TLR9-MyD88 block 2.3, Granule exo inh -2.7, NOD2-RIPK2 inh 6.0, ABHD5-PLIN5 inh 26.6*, ABHD5-PLIN5 conf 43.1* and HNF4 counter 77.4*.
Screening Cc1ccc(C2=Nc3ccccc3SC(c3cccc([N+](=O)[O-])c3)C2)cc1 (configuration not stated) returned PRMT1 inh 76.1*, TLR9-MyD88 block -1.4, Granule exo inh -0.4, NOD2-RIPK2 inh -4.0, ABHD5-PLIN5 inh 59.5*, ABHD5-PLIN5 conf 2.6 and HNF4 counter 73.5*.
COc1ccc(C)cc1NC(=O)CCc1ccc(S(=O)(=O)N2CCOCC2)cc1 was read as PRMT1 inh -0.6, TLR9-MyD88 block -3.8, Granule exo inh 0.4, NOD2-RIPK2 inh -1.1 and ABHD5-PLIN5 inh 7.4.
Screening CC1CCCN(S(=O)(=O)c2ccc(NC(=O)CNC3CCCC3)cc2)C1 (configuration not stated) returned PRMT1 inh 2.0, TLR9-MyD88 block -0.2, Granule exo inh -12.5, NOD2-RIPK2 inh 4.6 and ABHD5-PLIN5 inh -7.8.
`Clc1ccccc1CSc1nnc(-c2cccnc2)n1Cc1ccco1` gave TLR4 MyD88 comp -8.0, PRMT1 inh 9.6, TLR9-MyD88 block 7.3, Granule exo inh -3.7, NOD2-RIPK2 inh -0.5, ABHD5-PLIN5 inh 30.5*, ABHD5-PLIN5 conf 9.0 and HNF4 counter 12.5*.
For C=CCOC(=O)C(=O)/C=C/c1ccc2c(c1)Cc1ccccc1-2 the results were TLR4 MyD88 comp -6.9, PRMT1 inh 4.0, TLR9-MyD88 block 10.8, Granule exo inh -18.3, NOD2-RIPK2 inh 6.0, ABHD5-PLIN5 inh 35.3*, ABHD5-PLIN5 conf 77.3* and HNF4 counter 71.3*.
For O=C(/C=C/c1c(F)cccc1Cl)Nc1ncccn1 the results were TLR4 MyD88 comp -0.1, PRMT1 inh -2.4, TLR9-MyD88 block -26.1, Granule exo inh 1.4, NOD2-RIPK2 inh -9.8 and ABHD5-PLIN5 inh -0.6.
Screening CCOc1cccc2sc(N(CCCN(C)C)C(=O)c3ccc(S(=O)(=O)N(C)c4ccccc4)cc3)nc12 returned TLR4 MyD88 comp -5.5, PRMT1 inh 1.7, TLR9-MyD88 block 5.3, Granule exo inh 36.6, NOD2-RIPK2 inh 7.1, ABHD5-PLIN5 inh 27.1*, ABHD5-PLIN5 conf 19.0 and HNF4 counter 12.3.
Screening Cc1[nH]c2ccccc2c1SCC(=O)O returned TLR4 MyD88 comp 7.8, PRMT1 inh 0.6, TLR9-MyD88 block -8.4, Granule exo inh 3.6, NOD2-RIPK2 inh -5.6 and ABHD5-PLIN5 inh -4.8.
For CC1CN(Cc2c(O)ccc3c2oc(=O)c2ccccc23)CC(C)O1 (configuration not stated) the results were PRMT1 inh 10.9, TLR9-MyD88 block 3.9, Granule exo inh -2.0, NOD2-RIPK2 inh -3.8, ABHD5-PLIN5 inh 48.6*, ABHD5-PLIN5 conf 71.6* and HNF4 counter 44.2*.
`O=C(Nc1ccc(C(=O)N2CCN(c3ccccc3)CC2)cc1)C1=CSCCO1` gave PRMT1 inh 0.6, TLR9-MyD88 block 0.8, Granule exo inh 3.8, NOD2-RIPK2 inh -25.5 and ABHD5-PLIN5 inh -0.8.
